# CYP2C9 activ: activators of human CYP2C9 | recombinant CYP2C9, luciferin-H conversion, luminescence; hits give high values; factor 1 = untreated enzyme, 0 = blocked | activation factor at 5 µM | hit rate 1.4% among 96,000;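 active = activation factor of 2 or more for CYP2C9 at a 5 µM dose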;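 also: 0 = sulfaphenazole-blocked wells and 1 = vehicle-only wells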
# PostGolgi yeast: growth inhibition of a yeast mutant, post-Golgi transport screen | inhibition, % at 10 µM | hit rate 0.9% among 98,000 | AID 739 | post-Golgi transport phenotypic cell assay;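 also: yeast cells grown in 1536-well plates; yeast grown about 18 h at 30C before absorbance read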
# CYP2C19 act: activators of human cytochrome P450 2C19; P33261; recombinant CYP2C19, luciferin-H EGE luminescence; hits give high values; 0 = fully inhibited enzyme, 1 = untreated enzyme; activation factor at 5 µM; 96,000 tested, under 10 active;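 active = activation factor of at least 2 at 5 µM in the primary screen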;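 also: 0 = wells with 2.5 mM tranylcypromine and 1 = vehicle-only wells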
# Target sequence (P33261 whole entry, looked up): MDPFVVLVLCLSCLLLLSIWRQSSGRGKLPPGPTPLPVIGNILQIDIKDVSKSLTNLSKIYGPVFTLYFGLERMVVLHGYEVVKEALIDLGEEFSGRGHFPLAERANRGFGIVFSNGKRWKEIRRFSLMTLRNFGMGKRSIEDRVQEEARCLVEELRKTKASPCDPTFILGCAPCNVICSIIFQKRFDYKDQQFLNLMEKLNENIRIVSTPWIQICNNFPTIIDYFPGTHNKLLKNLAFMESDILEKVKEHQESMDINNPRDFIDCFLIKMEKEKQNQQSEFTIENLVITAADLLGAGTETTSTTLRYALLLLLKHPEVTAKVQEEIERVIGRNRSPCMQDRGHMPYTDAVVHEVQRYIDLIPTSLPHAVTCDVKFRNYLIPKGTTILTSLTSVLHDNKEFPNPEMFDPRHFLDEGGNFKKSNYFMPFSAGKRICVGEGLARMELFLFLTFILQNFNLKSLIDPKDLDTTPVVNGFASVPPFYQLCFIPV
# PostGolgi ctrl: yeast control strain growth, post-Golgi counter-screen. efflux-deficient yeast background strain, growth absorbance A615, 16 h. AID 738. hit rate 5% among 98,000. inhibition, % at 10 µM
# CYP2C9 inhib: blocks human cytochrome P450 2C9 | P11712 | CYP2C9 Supersomes, luciferin-H conversion, luminescence | inhibition, % at 5 µM | hit rate 20% among 96,000 | AID 777;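 active = blocking of liver enzyme CYP2C9 beyond about 50% at 5 µM, limit read from the data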
# CYP2C19 inhib: blocks human cytochrome P450 2C19 | hit rate 21% among 96,000 | inhibition, % at 5 µM | CYP2C19 Supersomes, luciferin-H EGE luminescence, 30 min | P33261;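 active = CYP2C19 inhibition above a set limit at 5 µM in the primary screen, cut at about 50% in these data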;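 also: plate controls were negative control wells for no effect and 2.5 mM tranylcypromine positive control for full effect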
# * hit, by the source's call; x = no result given. An excerpt weighted towards active compounds, which were near 32% of everything screened. Rule as the data show it, unless noted: active = inhibition above about 30%; inactive = the rest.
SMILES,CYP2C9 activ,PostGolgi yeast,CYP2C19 act,PostGolgi ctrl,CYP2C9 inhib,CYP2C19 inhib
COc1ccc(C2(O)CCN(C(=O)NC3CCCCC3)CC2)cc1,1,5,1.1,6,-1,-9
O=C(C1CCCCC1)N(Cc1nc2sc3c(c2c(=O)[nH]1)CCCC3)Cc1cccs1,0.4,3,0.7,24,62*,30
COc1ccc(N=C2SC(CC(=O)Nc3ccc(OC)cc3OC)C(=O)N2C)cc1 (stereo not given),0.5,-11,0.5,-2,52*,49
O=C(Nc1ccccn1)NC(C(F)(F)F)C(F)(F)F,1.1,1,1,5,-7,4
Cc1cccc(CCNS(=O)(=O)c2cnc[nH]2)c1,0.1,-2,0.4,4,92*,61*
Cc1cc(NC(=O)c2ccccc2F)n(-c2nc3ccccc3[nH]2)n1,0.7,-3,0.8,17,28,24
O=C(c1ccc(Cl)c(F)c1F)N1CCCC1,1,-6,0.9,12,-1,14
COc1ccc(C(=O)c2sc(Nc3cccc(OC)c3)c(C(=O)Nc3cccc(C)c3C)c2N)cc1,0.5,-1,0.6,0,52*,40
COCCn1c(Cc2ccccc2)nnc1SCC(=O)Nc1cc(C)on1,1,4,0.9,43*,3,8
Cc1noc(C)c1CSCC(=O)OCc1nc2ccccc2c(=O)n1CC#N,0.3,2,0.5,4,65*,48
COc1ccc(NC2(c3ccc(Cl)cc3)C(=O)c3ccccc3C2=O)cc1,x,-2,x,9,x,x
NC1(N)OC(CN2C(=O)c3ccccc3C2=O)CS1 (stereo not given),0.9,5,0.5,10,12,52*
O=C(OCc1nc2ccccc2s1)C1CCN(S(=O)(=O)c2cccs2)CC1,0,14,0.2,16,95*,82*
O=C(CSC1=Nc2ccccc2C2=NC(CC(=O)NC3CCCCC3)C(=O)N12)NCc1ccco1 (stereo not given),0.9,0,1,-1,11,-2
COc1ccc(C(=O)NCC(=O)OCC(=O)Nc2cc(OC)ccc2OC)cc1,0.5,4,0.3,-8,49,71*
COc1ccc(Nc2nnc(SCC(=O)c3cc(C)n(CC4CCCO4)c3C)s2)cc1 (stereo not given),0.4,4,0.3,14,59*,72*
CCCn1c(SC(C)C(=O)O)nc2ccccc21 (stereo not given),1.3,-10,0.9,28,-34,11
Cc1ccnc(NC(=O)c2ccc(COc3ccc(Cl)cc3)o2)c1,0.7,-1,0.9,2,25,8
COc1ccc(N(C(=O)c2ccc(S(=O)(=O)N3CCOCC3)cc2)C2C=CS(=O)(=O)C2)cc1 (stereo not given),1,-1,1,1,-4,5
CC(=O)Nc1ccccc1NC(=O)CN(C)S(=O)(=O)c1ccc(C)cc1,1.2,4,0.2,5,-16,80*
Cc1cc(/C=C2\SC(=S)NC2=O)c(C)n1C1CC1,1.2,0,1.1,56*,-22,-6
CC1Cc2ccccc2N1C(=O)COC(=O)CNC(=O)c1ccc(Br)o1 (stereo not given),0.5,7,0.3,5,51*,66*
CCc1ccc(OCCNC(=O)c2ccc(S(=O)(=O)N(C)C)cc2)cc1,0.8,5,0.8,13,22,15
CCC(C)N1C(=O)C2C(C(=O)Nc3cccc(OC)c3)C3C=CC2(O3)C1C(=O)NC1CCCCC1C (stereo not given),0.9,2,0.9,18,12,8
CCn1c(SCC(=O)NCC2CCCO2)nc2c(c1=O)SC(C)C2 (stereo not given),0.9,18,1,9,12,1
SMILES,CYP2C9 activ,PostGolgi yeast,CYP2C19 act,PostGolgi ctrl,CYP2C9 inhib,CYP2C19 inhib
CCc1ccc(OCc2nnc(SCCN3CCOCC3)n2C)cc1,0.9,-7,1,-5,6,-4
O=C(NC1CCCc2ccccc21)C1CCCN(S(=O)(=O)c2cnc[nH]2)C1 (stereo not given),0.4,-2,0.1,-1,60*,92*
Cc1cc(C(=O)CSc2nnc(-c3ccncc3)n2-c2ccccc2)c(C)n1C,0.7,7,0.2,2,34,84*
CCOc1ccc(CCNC(=O)C2CCN(c3nn4c(=O)cc(C)nc4s3)CC2)cc1,0.4,-26,0.8,-2,65*,23
COCCCNC(=O)c1ccc(Cn2c(=O)c3ccccc3n(Cc3ccc(C)cc3)c2=O)cc1,0.5,1,0.5,-2,54*,47
CCOCC(=O)Nc1nc2ccc(OCC)cc2s1,0.7,-11,0.5,15,32,52*
CC1=CC(C)(C)N=C(Nc2ccc(C)cc2)S1,1,1,0.2,-1,2,76*

# Screens from PubChem.
